Experimental data from PubChem BioAssay AID686979 (National Center for Advancing Translational Sciences (NCATS), 2013).
Among all 420,000 compounds or so, about 50,000 (12%) were called active. Roughly 26% stayed inconclusive and do not appear here. The list comes from a sample in which actives are over-represented; it also holds similar structures and randomly drawn compounds. A number with no mark means an inactive call. Calls follow the shape of the dose curve; as a rule, active = well fitted inhibition curve with a large enough effect; inconclusive = small, poorly fitted or top-dose-only effect; inactive = flat fitted curve, though single readings scatter.

test: qHTS for Inhibitors of human tyrosyl-DNA phosphodiesterase 1 (TDP1): qHTS in cells in presence of CPT; details: chicken DT40 Tdp1-/-;hTDP1 cells + 20 nM CPT, ATP luminescence, 48 h; series mostly up to 46.2 µM; activity change, negative = growth inhibition: at the top concentration; also: nearly all actives have a fitted effect of over 55% in size
From the text: Human tyrosyl-DNA phosphodiesterase 1 (TDP1) is a novel repair gene, and we propose to use it as a new target for anticancer drug development. TDP1 is not an essential protein, but under treatment with topoisomerase I poison (camptothecin: CPT), TDP1 works as a critical factor for cell survival. To directly identify novel TDP1 inhibitors active in a cellular environment, we have knocked-out the Tdp1 gene in chicken DT40 cells (Tdp1-/-) and generated a complemented counterpart cells that contains a stable transfection of the human TDP1 gene (Tdp1-/-;hTDP1 cells). For the primary screen, Tdp1-/-;hTDP1 cells will be exposed to small molecules in the presence or absence of CPT, and their growth kinetics will be evaluated after 48 hours by measuring ATP activity. […] The hit compounds will then be evaluated in the presence or absence of CPT using Tdp1-/- cells. […] In tertiary assays, biochemical gel-based assays will be used to assess whether the hit compounds specifically target TDP1. To this end, we have screened this cell line against the MLSMR in two primary screens. In one screen we add CPT and in the other we screen in the absence of CPT; this AID represents the screen where CPT was present. NIH Chemical Genomics Center [NCGC] NIH Molecular Libraries Probe Centers Network [MLPCN] MLPCN Grant: MH095538 Assay Submitter (PI): Yves Pommier, NCI
DT40-hTDP1 cells with 20 nM Camptothecin (add 20 microL of 1 mM CPT stock in 1 L of cell culture medium) were dispensed at 400 cells/5microL/well in tissue culture treated 1536-well white wall/solid bottom assay plates (Greiner Bio-One North America, NC, U.S.A.) using a Multidrop Combi 8 channel dispenser (Thermo Fisher, Waltham, MA, USA). 23 nL compounds and controls were transferred using the pin tool (Kalypsys, San Diego, CA, USA) to the assay plates. The assay plates were then incubated at 37 masculineC for a minimum 48 hr. Three microL of Cell Titer Glo solution was added to the plates and incubated at RT in dark for 30 min. Luminescence was read using ViewLux (Perkin Elmer) with 1 sec exposure slow speed, high gain and 2x binning.
% is scaled to controls: 0 for no effect and ±100 for the full control effect; potency is read from the fitted curve at half-maximal effect.

Structure (SMILES) | activity change, negative = growth inhibition | Potency
CCn1c(C)nc2cc(C(=O)NNS(=O)(=O)c3ccc(C)cc3C)ccc21 | -15.2% | 
CC1(C)NC(=O)N(CC(=O)N2CCN(S(=O)(=O)c3ccccc3F)CC2)C1=O | -0.0907% | 
O=C(O)C1CCCN1S(=O)(=O)c1ccc(Br)cc1 (stereo not given) | 6.77% | 
CC(=O)N1CCC2(CCCN(Cc3ccc(C#N)cc3)C2)CC1 | 5.78% | 
CC(NCC(=O)Nc1ccccc1C(=O)NC1CC1)c1ccccc1Cl (stereo not given) | 1.01% | 
NS(=O)(=O)c1ccc(NC(=S)N2CCCC2)cc1 | -3.82% | 
CCN1CCN(C(=O)C2CCCN(S(=O)(=O)c3ccc(OC)c(OC)c3)C2)CC1 (stereo not given) | -12.4% | 
O=S(=O)(ON(c1ccccc1)S(=O)(=O)c1ccccc1)c1ccccc1 | 3.88% | 
COc1ccc2c(C)cc3nnnn3c2c1 | 1.49% | 
COC(=O)C[C@H]1C[C@@H]2c3cc(NC(=O)Nc4ccccc4)ccc3O[C@@H]2[C@@H](CO)O1 | -6.14% | 
COc1ccc(C(=O)N2CCC(C(=O)Nc3ccc(C)cc3)CC2)cc1 |  | 18.4 µM (active)
O=C(Cn1c[n+](CC(=O)c2ccc([N+](=O)[O-])cc2)cn1)c1ccc([N+](=O)[O-])cc1 |  | 16.4 µM (active)
Cc1ccc(C)c(NC(=O)C(OC(=O)c2ccc(C)s2)c2ccccc2)c1 (stereo not given) | -17.8% | 
O=[N+]([O-])c1ccc(COc2ccccc2CN2CCOCC2)cc1 |  | 23.1 µM (active)
CCC(=O)c1ccc(OCC(=O)OCC(=O)NC2CCCCCC2)cc1 | -25.7% | 
COc1ccc(CCc2nc(-c3cccs3)no2)cc1 | 4.51% | 
O=C(O)C1CCN1C1CCCCC1 (stereo not given) | 1.27% | 
O=C(CSc1nc2nccnc2c(=O)n1CCc1c[nH]c2ccccc12)Nc1ccccc1F |  | 10.3 µM (active)
CCc1c(C)c2ccc(OC3CCCCC3=O)cc2oc1=O (stereo not given) | -10.3% | 
CCCNC(=O)C(CC)n1nc(CC)n2c(cc3oc(C)cc32)c1=O (stereo not given) |  | 25.9 µM (active)
CCCc1cc(=O)[nH]c2nnc(SCC(=O)Nc3nnc(SCC)s3)n12 | 7.93% | 
O=C(COC(=O)c1cnccn1)Nc1ccc(Cl)cc1C(F)(F)F | -2.73% | 
CCOC(=O)N1CCC(N(CCOC)C(=O)Nc2ccc(C)c(C)c2)CC1 | -22.5% | 
Cc1ccc(S(=O)(=O)N2CC[C@H]3[C@@H](C2)C(=O)C[C@@H](c2ccccc2)N3S(=O)(=O)c2ccc(C)cc2)cc1 | -12.4% | 

Structure (SMILES) | activity change, negative = growth inhibition | Potency
Cc1ccc(C(=O)NNc2ncnc3ccccc23)cc1 | -22.4% | 
COc1ccc(CN(CC(=O)NC2CCCC2)C(=O)CCC(=O)Nc2cc(C)on2)cc1 | -25.2% | 
C=CCc1cc(S(=O)(=O)c2ccc(O)c(CC=C)c2)ccc1O | -21.5% | 
O=C(CSc1ccccc1)Nc1cccc(S(=O)(=O)N2CCOCC2)c1 | -26.4% | 
CCn1c(=O)c(=O)[nH]c2c(=O)oc3ccc(S(=O)(=O)Nc4ccc(OC)cc4)cc3c21 | 0.32% | 
Cc1ccc(Cn2c(SCC(=O)N/N=C/c3ccccc3OCC(=O)O)nc3ccccc32)cc1 | -7.54% | 
Cc1ccsc1C(=O)N[C@@H](C)c1nnc2ccccn12 | 2.95% | 
CC(C)(C)c1ccc(NC(=O)COC(=O)CCc2nc3ccccc3c(=O)[nH]2)cc1 | -11.3% | 
CCN1CCc2nc(NC(=O)c3cc(F)c(F)cc3Cl)sc2C1 | 3.07% | 
Cc1ccc(-c2nn(CC(C)(C)C)c3ncnc(N)c23)cc1 |  | 6.68 µM (active)
O=C(O)CSc1c2c(nc3cc(C(=O)Nc4cccc(C(F)(F)F)c4)ccc13)CCCC2 | -7% | 
O=C(Oc1cccc(C(=S)N2CCOCC2)c1)c1cccc(Cl)c1 | 2.82% | 
O=c1[nH]c2cc(Br)ccc2n2cccc12 | -22.2% | 
COC(=O)CC1Oc2ccccc2-n2cc(-c3ccccc3)nc21 (stereo not given) |  | 14.6 µM (active)
CCCCCCC(O)(CCN1CCCCC1)c1ccccc1 (stereo not given) | 6.69% | 
O=C(NC1CCN(S(=O)(=O)c2ccc(F)cc2)CC1)c1ccccc1 | 22.4% | 
CCC(=O)N1CCCC1(C)C(=O)Nc1ccc2c(c1)CCN2C(C)=O (stereo not given) | 2.65% | 
CCc1ccccc1NC(=O)c1ccc(F)c(S(=O)(=O)NC2CCCCCC2)c1 | -21.5% | 
C=CC(=O)Nc1ccc(Nc2ccnc(Nc3ccc(N4CCN(C)CC4)cc3)n2)cc1 |  | 9.2 µM (active)
Cc1cccc(C)c1NC(=O)CN1C(=O)C(C)Oc2ccccc21 (stereo not given) | 5.54% | 
CCN(CC)c1ccc(NC(=O)c2ccc(Cl)nc2)cc1 |  | 2.91 µM (active)
COc1cccc(NC(=O)CSc2nnc(C3CCCCC3)n2N)c1 | -9.54% | 
Cc1nc(N)[nH]c(=O)c1Oc1cccc(C(F)(F)F)c1 | -5.81% | 
O=C(N[C@@H]1C/C=C\C[C@@H](CC(=O)N(CCO)Cc2ccccc2)C(=O)N[C@H](Cc2ccccc2)COC1=O)OCC1c2ccccc2-c2ccccc21 |  | 8.2 µM (active)

Structure (SMILES) | activity change, negative = growth inhibition | Potency
CC(C)(C(=O)N1CCC1(C)C(=O)NS(=O)(=O)c1ccc(Br)cc1)c1ccccc1 (stereo not given) | -32.2% | 
C=CCC[C@H](Cc1ccc(F)cc1)C(=O)OC[C@H](C)NC(=O)[C@H](CC=C)CC(=O)N(CCO)Cc1ccccc1 |  | 14.6 µM (active)
CCOc1ccc(S(=O)(=O)Nc2ccc(S(=O)(=O)Nc3cc(OC)ccc3OC)cc2)cc1 | -1.74% | 
CCCCCc1c(Cc2ccccc2)ncn1CCc1ccccc1OC |  | 2.59 µM (active)
COC(=O)c1ccc(C2CC(=O)Nc3cc(OC)c(OC)cc32)cc1 (stereo not given) |  | inactive
OCC1(CCOc2ccccc2)CCN(Cc2cn[nH]c2-c2ccccc2)CC1 | -27.5% | 
CC(C)n1c(-c2ccncc2)n[nH]c1=S | 5.83% | 
CCOC(=O)COn1c(=O)c(-c2ccc(OCC)cc2)[n+]([O-])c2ccccc21 | -16.7% | 
Cc1cc(C)c(NC(=O)CSc2nc3ccncc3[nH]2)c(C)c1 | -28.9% | 
NC(=O)c1oc2ccccc2c1NC(=O)Cc1ccccc1 | 6.31% | 
CCCCOc1ccc(C(C)(O)CCN2CCOCC2)cc1 (stereo not given) | 7.6% | 
CN(C(=O)CCNC(=O)Cn1ccc2ccccc2c1=O)c1ccc(Br)cc1 | 1.39% | 
Cc1ccc(C)c(S(=O)(=O)N2CCN(CC(=O)Nc3ccc([N+](=O)[O-])cc3)CC2)c1 |  | 14.6 µM (active)
Cc1ccc(-c2csc(-c3c[nH]c4ccccc34)n2)cc1 |  | 16.4 µM (active)
COc1ccc(-n2c(SC)nc(O)cc2=O)cc1 | 3.21% | 
O=C(CN1C(=O)CCn2nc(-c3ccccc3)cc21)NCc1ccccc1 | -2.41% | 
COc1ccc(S(=O)(=O)N2CCSCC2)cc1 | -2.73% | 
O=C(COC(=O)CNS(=O)(=O)c1ccc(F)c(F)c1F)NC1CCCC1 | -18.3% | 
CC(=O)Nc1cccc(-c2cnc3ccccc3n2)c1 | -8.99% | 
Cc1ccc(CNC(=O)Cn2cnc3c(NCc4ccccc4)ncnc32)o1 |  | 18.4 µM (active)
O=C(CCC(=O)n1ncc2ccccc21)NCc1ccccc1Cl | -1.16% | 
CCn1c(SCC(=O)NC2CC2)nnc1-c1ccccn1 | -5.45% | 
